According to PubChem BioAssay (Tox21):
Inconclusive results are not listed. Active and inactive are the calls of the source. Calls come from the whole dose curve; as a rule, active = well fitted curve in the direction sought with a large enough effect in the repeat runs; inconclusive = weak or mixed curves; inactive = no such curve, though single readings can be large; an effect the other way counts as inactive or inconclusive.

Legend:
[1] = A CellTox Green Cytotoxicity Assay to monitor cytotoxicity in HepG2 cells - 16 hour (AID 1224876); note: nearly all actives have a fitted effect of over 45% in size
Summary of the method: (§1)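 Read-out is fluorescence of a cyanine dye excluded from live cells that stains DNA of dead HepG2 cells, with signal proportional to cytotoxicity. Plates were read at 0, 8, 16, 24, 32 and 40 h after compound addition.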

[2] = qHTS RealTime-Glo MT Cell Viability Assay in HepG2 cells - 32 hour (AID 1224877); note: nearly all actives have a fitted effect of over 55% in size
Summary of the method: (§2)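 HepG2 suspension premixed with RealTime-Glo reagents is plated at 600 cells per well and left 5 h at 37 C/5% CO2. Compounds in DMSO then go in, and bioluminescence reflecting viable cell number is recorded over 40 h.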

[3] = A CellTox Green Cytotoxicity Assay to monitor cytotoxicity in HepG2 cells - 24 hour (AID 1224878); note: nearly all actives have a fitted effect of over 45% in size
Summary of the method: as §1

[4] = A CellTox Green Cytotoxicity Assay to monitor cytotoxicity in HepG2 cells - 40 hour (AID 1224879); note: nearly all actives have a fitted effect of over 40% in size
Summary of the method: as §1

[5] = A CellTox Green Cytotoxicity Assay to monitor cytotoxicity in HEK293 cells - 32 hour (AID 1224881); note: nearly all actives have a fitted effect of over 40% in size
Summary of the method: (§3)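 Nonlytic real-time cytotoxicity: HEK293 + CellTox Green reagent plated, 5 h preincubation, pintool compound addition (23 nL in DMSO), 37 C for 40 h, fluorescence measured at successive time points.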

[6] = A CellTox Green Cytotoxicity Assay to monitor cytotoxicity in HepG2 cells - 0 hour (AID 1224882); note: nearly all actives have a fitted effect of over 35% in size
Summary of the method: as §1

[7] = A CellTox Green Cytotoxicity Assay to monitor cytotoxicity in HepG2 cells - 32 hour (AID 1224883); note: nearly all actives have a fitted effect of over 50% in size
Summary of the method: as §1

[8] = A CellTox Green Cytotoxicity Assay to monitor cytotoxicity in HEK293 cells - 8 hour (AID 1224884); note: nearly all actives have a fitted effect of over 35% in size
Summary of the method: as §3

[9] = qHTS RealTime-Glo MT Cell Viability Assay in HepG2 cells - 16 hour (AID 1224885); note: nearly all actives have a fitted effect of over 50% in size
Summary of the method: as §2

[10] = qHTS RealTime-Glo MT Cell Viability Assay in HEK293 cells - 0 hour (AID 1224880); note: top concentration of the series differs between compounds; nearly all actives have a fitted effect of over 45% in size
Summary of the method: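 Cells were seeded together with NanoLuc luciferase and a prosubstrate that viable cells reduce to a luciferase substrate. After a 5 h incubation at 37 C/5% CO2, compounds were added and luminescence was measured repeatedly during 40 h of treatment.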
% is set by controls: 0 for no effect and ±100 for the full control effect.

Cc1ccc2c(c1)c1c3n2CCNC3CCC1 (configuration not stated)
inactive: Potency [1] | outcome [2] | Potency [3] | Potency [4] | Potency [5] | Potency [6] | Potency [7] | Potency [8] | outcome [9]

CCOC(=O)CC(CC(=O)OCC)(OC(C)=O)C(=O)OCC
inactive: Potency [1] | outcome [2] | Potency [3] | outcome [10] | Potency [5] | Potency [6] | Potency [7] | Potency [8]

COCCOCCOCCOC
inactive: Potency [1] | outcome [2] | Potency [3] | Potency [4] | Potency [5] | Potency [6] | Potency [7] | Potency [8] | outcome [9]

Cc1nc([N+](=O)[O-])cn1-c1ccc([N+](=O)[O-])cc1
inactive: Potency [1] | outcome [2] | Potency [3] | outcome [10] | Potency [5] | Potency [6] | Potency [7] | Potency [8] | outcome [9]

C=CCCCCCCCCCCC
inactive: cytotoxicity increase [1] -0.067% [at 6.97 µM] | activity change, negative = cytotoxic [2] -0.401% [at 6.97 µM] | cytotoxicity [3] 0.49% [at 6.97 µM] | cytotoxicity increase [4] 1.74% [at 6.97 µM] | cytotoxicity increase [5] -0.213% [at 6.97 µM] | cytotoxicity [6] 1.75% [at 6.97 µM] | cytotoxicity increase [7] 1.86% [at 6.97 µM] | cytotoxicity increase [8] 2.18% [at 6.97 µM] | activity change, negative = cytotoxic [9] -0.787% [at 6.97 µM]

C=CC(C)(O)CC/C=C(\C)CC (configuration not stated)
inactive: Potency [1] | outcome [2] | Potency [3] | outcome [10] | Potency [5] | Potency [6] | Potency [7] | Potency [8] | outcome [9]

C[N+](C)(C)CC(O)CCl (configuration not stated)
inactive: Potency [1] | outcome [2] | Potency [3] | Potency [4] | Potency [5] | Potency [6] | Potency [7] | outcome [9]

CC1=NN(c2ccc(S(=O)(=O)O)cc2)C(=O)C1N=Nc1ccccc1 (configuration not stated)
inactive: Potency [1] | outcome [2] | Potency [3] | outcome [10] | Potency [5] | Potency [6] | Potency [7] | Potency [8] | outcome [9]

CC(C)=CC(C)(C)C
inactive: Potency [1] | outcome [2] | Potency [3] | Potency [4] | Potency [5] | Potency [6] | Potency [7] | Potency [8] | outcome [9]

NC(=O)NNC(N)=O
inactive: Potency [1] | outcome [2] | Potency [3] | Potency [4] | Potency [5] | Potency [6] | Potency [8] | outcome [9]

C=COCCOCCOC=C
inactive: Potency [1] | outcome [2] | Potency [3] | Potency [4] | Potency [5] | Potency [6] | Potency [7] | Potency [8] | outcome [9]

NC(Cc1c[nH]c2ccccc12)C(=O)O (configuration not stated)
inactive: Potency [1] | outcome [2] | Potency [3] | Potency [4] | Potency [5] | Potency [6] | Potency [7] | Potency [8] | outcome [9]

COc1cc(C=O)ccc1OC(=O)C(C)C
inactive: Potency [1] | outcome [2] | Potency [3] | outcome [10] | Potency [5] | Potency [6] | Potency [7] | Potency [8] | outcome [9]

O=C(O)Cc1cccc(-c2cc(CCCCCCc3ccc(O[C@H]4O[C@H](CO)[C@@H](O)[C@H](O)[C@@H]4O)c(-c4cccc(CC(=O)O)c4)c3)ccc2O[C@H]2O[C@H](CO)[C@@H](O)[C@H](O)[C@@H]2O)c1
inactive: cytotoxicity increase [1] 15.1% [at 0.29 µM] | activity change, negative = cytotoxic [2] -9.69% [at 0.29 µM] | cytotoxicity [3] 15.2% [at 0.29 µM] | cytotoxicity increase [4] 20% [at 0.29 µM] | cytotoxicity increase [5] -14.2% [at 0.29 µM] | activity change, negative = cytotoxic [9] 17.8% [at 0.29 µM]

CCCCOC(=O)C(C)OC(=O)CCC (configuration not stated)
inactive: Potency [1] | outcome [2] | Potency [3] | outcome [10] | Potency [5] | Potency [6] | Potency [7] | Potency [8]

O=C(O)c1ccc(OCCN2CCCCC2)cc1
inactive: Potency [1] | outcome [2] | Potency [3] | outcome [10] | Potency [5] | Potency [6] | Potency [7] | Potency [8]

CN(C)CCCNCCC#N
inactive: Potency [1] | outcome [2] | Potency [3] | outcome [10] | Potency [5] | Potency [6] | Potency [7] | Potency [8] | outcome [9]

CC(CC(=O)O)CC(C)(C)C (configuration not stated)
inactive: Potency [1] | outcome [2] | Potency [3] | outcome [10] | Potency [5] | Potency [6] | Potency [7] | Potency [8] | outcome [9]

C[C@H](CCC(=O)O)[C@H]1CC[C@H]2[C@@H]3[C@H](O)C[C@@H]4C[C@H](O)CC[C@]4(C)[C@H]3C[C@H](O)[C@]12C
inactive: Potency [1] | outcome [2] | Potency [3] | Potency [4] | Potency [5] | Potency [6] | Potency [7] | Potency [8] | outcome [9]

O=S1(=O)CCCC1
inactive: Potency [1] | outcome [2] | Potency [3] | outcome [10] | Potency [5] | Potency [6] | Potency [7] | Potency [8] | outcome [9]

CCCCC(CC)C(=O)OC(C)C (configuration not stated)
inactive: Potency [1] | outcome [2] | Potency [3] | outcome [10] | Potency [5] | Potency [6] | Potency [7] | Potency [8] | outcome [9]

CCOC(=O)CC#N
inactive: Potency [1] | outcome [2] | Potency [3] | outcome [10] | Potency [5] | Potency [6] | Potency [7] | Potency [8] | outcome [9]

CC(=O)OC(C(=O)c1ccccc1)c1ccccc1 (configuration not stated)
inactive: Potency [1] | outcome [2] | Potency [3] | Potency [4] | Potency [5] | Potency [6] | Potency [7] | Potency [8] | outcome [9]

O=C1CC[C@H](C(=O)N2CCCCC2)N1
inactive: Potency [1] | outcome [2] | Potency [3] | Potency [4] | Potency [5] | Potency [6] | Potency [8] | outcome [9]
